The molecules below were run on DYRK2. Settings: concentration: 1 μM, replicates: in singlicate; n = 1.
`Cl.Cl.NCC(NC(=O)c1cc(-c2ccccc2)c(-c2ccnc3[nH]ccc23)s1)c1ccccc1` (stereo not shown) [GSK1321561] was tested, and the “%Inh” value was 25%. For `c1ccc(Oc2ccc(Nc3ccnc4cc(-c5ccc(CNCCN6CCOCC6)o5)ccc34)cc2)nc1` [GW567145], the “%Inh” value was 15%. With `CC(C)(C)c1ccc2nccc(Nc3cccc(O)c3)c2c1` [GW856795] the “%Inh” value was 51%. In the case of `COc1ccc(-c2coc3ccc(-c4nnc(SCc5ccc(OC)c(C(F)(F)F)c5)o4)cc23)cc1`, the “%Inh” value is reported as 14%. With `COc1cccc(C2=C(Nc3ccc(Cl)c(C(=O)O)c3)C(=O)NC2=O)c1` [SB-390769] the “%Inh” value was 100%. For `O=C(Nc1n[nH]c2nc(-c3ccc(O)cc3)ccc12)C1CC1` [SB-710363], the “%Inh” value was 97.2%. In the case of `CNC(=O)c1ccccc1Nc1nc(Nc2ccc(N3CCOCC3)cc2)ncc1Cl.Cl` [GSK1576028], the “%Inh” value is reported as 99.1%. With `COc1ccc(Nc2nccc(NCCNC(=O)c3cc4ccccc4s3)n2)cc1` [GSK1379896] the “%Inh” value was 5%. In the case of `COc1cc(Nc2nccc(-c3c(-c4cccc(NC(=O)c5c(F)cccc5F)c4)nn4ccccc34)n2)cc(OC)c1OC` [GSK323521], the “%Inh” value is reported as 0%. In the case of `Cc1ccc(C(=O)N2CC[C@@H](O)C2)cc1-n1c(C)cc(OCc2ccc(F)cc2F)c(Br)c1=O`, the “%Inh” value is reported as 0%. `Cc1ccc(S(=O)(=O)Nc2ccc(Nc3nccc(Nc4cccc5[nH]ncc45)n3)cc2)cc1` [GSK581271] was tested, and the “%Inh” value was 12%. For `COc1cc2c(cc1OCCN1CCNCC1)ncc1c3ccc(C#N)cc3[nH]c21`, the “%Inh” value was 73%.

These molecules were tested on EGFR. Settings: concentration: 1 μM, replicates: in singlicate; n = 1.
In the case of `CC(=O)N1CCN(c2ccc(Nc3nccc(-c4sc(C(C)C)nc4-c4cccc(NS(=O)(=O)c5cccc(Cl)c5)c4)n3)cn2)CC1` [GSK1660437], the “%Inh” value is reported as 86%. `CN(C)S(=O)(=O)c1cc(-c2ccc3nccc(-c4cccc(S(N)(=O)=O)c4)c3c2)cnc1N` [GSK1669921] was tested, and the “%Inh” value was 18%. With `O=C(NC1CCN(c2ccnc(Nc3ccc(F)cc3)n2)C1)c1cc2ccccc2s1` (stereo not shown) [GSK1379716] the “%Inh” value was 22%. With `Cn1cc(-c2ccc3c(c2)CCN3C(=O)Cc2cccc(Cl)c2)c2c(N)ncnc21` [GSK2606590] the “%Inh” value was 2%. In the case of `FC(F)(F)c1ccc(/C=C/c2cncnc2Nc2ccc3[nH]c(Cc4ccccc4)nc3c2)cc1` [GW709199], the “%Inh” value is reported as 46%. With `Cl.c1ccc(-c2ccc3c(Nc4ccc5[nH]ccc5c4)ccnc3c2)nc1` [GW440138] the “%Inh” value was 89%. With `c1ccc(-c2n[nH]cc2Nc2ccnc3ccccc23)nc1` [GW694077] the “%Inh” value was 15%. `CC(C)c1nc(-c2cccc(NS(=O)(=O)c3c(F)cccc3F)c2F)c(-c2ccnc(Nc3ccc(N4CCOCC4)nc3)n2)s1` [GSK2008607] was tested, and the “%Inh” value was 94.3%. `COc1cc(Nc2nccc(N3CCC(NC(=O)c4cc5ccccc5s4)C3)n2)cc(OC)c1OC` (stereo not shown) [GSK1379760] was tested, and the “%Inh” value was 45%. In the case of `COc1cc(Nc2ncc3c(C)nc(-c4cc5ccccc5[nH]4)n3n2)cc(OC)c1OC` [GW869516], the “%Inh” value is reported as 0%. For `Cn1cc(-c2[nH]c3cc(NC(=O)[C@H](N)C4CCCCC4)cc4c3c2C=NNC4=O)cn1`, the “%Inh” value was 81%. `COC(=O)Nc1nc2ccc(Oc3ccc(NC(=O)Nc4cc(C(F)(F)F)ccc4F)cc3)cc2n1C.Cl` [GW692089] was tested, and the “%Inh” value was 0%. In the case of `CCS(=O)(=O)c1ccc(OC)c(Nc2nccc(-c3c(-c4cccc(NC(=O)c5c(F)cccc5F)c4)nn4ncccc34)n2)c1` [GSK326180], the “%Inh” value is reported as 99.3%. In the case of `CCn1c(-c2nonc2N)nc2c(C#CC(C)(C)O)nc(OC[C@H](N)c3ccccc3)cc21` [GSK943949], the “%Inh” value is reported as 12%. In the case of `CC(=O)Nc1nc2cnc(Nc3cc(NC(=O)c4cccc(C5(C#N)CC5)c4Cl)ccc3C)nc2s1`, the “%Inh” value is reported as 0%. For `COc1ccc(CNC(=O)NC2CCN(c3ccnc(Nc4ccc(F)cc4)n3)CC2)cc1` [GSK1379788], the “%Inh” value was 13%. For `O=C(O)C(F)(F)F.O=C(O)C(F)(F)F.O=c1[nH]ccc2nc(N[C@@H]3CCCNC3)nc(Nc3ccc(S(=O)(=O)N4CCOCC4)cc3)c12` [GSK2177277], the “%Inh” value was 45%. In the case of `Cc1occc1-c1ncc(OC[C@@H](N)Cc2c[nH]c3ccccc23)cc1-c1ccc2[nH]nc(C)c2c1.O=C(O)C(F)(F)F` [GSK682037], the “%Inh” value is reported as 94.3%. With `CSc1cccc2c(-c3ccncn3)c(-c3ccc(F)cc3)nn12` [GW514786] the “%Inh” value was 70%. With `CN1CCN(Cc2cccc(-c3ccc4c(Nc5ccc(Oc6ccccc6)cc5)ccnc4c3)c2)CC1` [GW578342] the “%Inh” value was 87%. With `COc1cccc(NC(=O)NC2CCN(c3ccnc(Nc4cc(OC)c(OC)c(OC)c4)n3)C2)c1` (stereo not shown) [GSK1379763] the “%Inh” value was 12%. `CN1CCN(CCCNc2nccc(-c3c(-c4ccc(F)cc4)nn4cc(C(F)(F)F)ccc34)n2)CC1` [GW621581] was tested, and the “%Inh” value was 23%. For `COc1cc(Nc2nccc(N3CCC(NC(=O)Nc4cccc(C(C)=O)c4)C3)n2)cc(OC)c1OC` (stereo not shown) [GSK1379753], the “%Inh” value was 22%. For `Cn1cc(-c2ccc3c(c2)CCN3C(=O)Cc2cccc(F)c2)c2c(N)ncnc21` [GSK2603358], the “%Inh” value was 35%. With `Clc1ccc(-c2nn3ncccc3c2-c2ccnc(Nc3ccc4c(c3)OCCO4)n2)cc1` [GW829116] the “%Inh” value was 84%. For `Cl.Cl.NCC(NC(=O)c1cc(-c2ccccc2)c(-c2ccnc3[nH]ccc23)s1)c1ccccc1` (stereo not shown) [GSK1321561], the “%Inh” value was 84%. With `c1ccc(Oc2ccc(Nc3ccnc4cc(-c5ccc(CNCCN6CCOCC6)o5)ccc34)cc2)nc1` [GW567145] the “%Inh” value was 39%. For `CC(C)(C)c1ccc2nccc(Nc3cccc(O)c3)c2c1` [GW856795], the “%Inh” value was 63%. `COc1ccc(-c2coc3ccc(-c4nnc(SCc5ccc(OC)c(C(F)(F)F)c5)o4)cc23)cc1` was tested, and the “%Inh” value was 0%. With `COc1cccc(C2=C(Nc3ccc(Cl)c(C(=O)O)c3)C(=O)NC2=O)c1` [SB-390769] the “%Inh” value was 24%. With `O=C(Nc1n[nH]c2nc(-c3ccc(O)cc3)ccc12)C1CC1` [SB-710363] the “%Inh” value was 0%. For `CNC(=O)c1ccccc1Nc1nc(Nc2ccc(N3CCOCC3)cc2)ncc1Cl.Cl` [GSK1576028], the “%Inh” value was 98.8%. With `COc1ccc(Nc2nccc(NCCNC(=O)c3cc4ccccc4s3)n2)cc1` [GSK1379896] the “%Inh” value was 19%. For `COc1cc(Nc2nccc(-c3c(-c4cccc(NC(=O)c5c(F)cccc5F)c4)nn4ccccc34)n2)cc(OC)c1OC` [GSK323521], the “%Inh” value was 38%. `Cc1ccc(C(=O)N2CC[C@@H](O)C2)cc1-n1c(C)cc(OCc2ccc(F)cc2F)c(Br)c1=O` was tested, and the “%Inh” value was 0%. In the case of `Cc1ccc(S(=O)(=O)Nc2ccc(Nc3nccc(Nc4cccc5[nH]ncc45)n3)cc2)cc1` [GSK581271], the “%Inh” value is reported as 42%. For `COc1cc2c(cc1OCCN1CCNCC1)ncc1c3ccc(C#N)cc3[nH]c21`, the “%Inh” value was 26%.
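Also: KINOMEscan kinase panel screen.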
